Most compounds without a hit are left out; they make up all but 4% or so of the library.
DENV2 CPE rescue = protects cells from dengue virus 2 cytopathic effect; DENV2-infected cells, cytopathic effect rescue, plate reader; 350,000 tested, 1.7% active; CPE inhibition, % at 9.99 µM; in the data active = CPE inhibition above about 20%, passing the limit was not always enough; tested in BHK-21 cells;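 note: 0% = median of neutral control wells and 100% = median of positive control wells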
ERAP1 HTS inh = inhibitors of human ERAP1 aminopeptidase. Q9NZ08. recombinant ERAP1, Leu-AMC fluorescence, 60 min. inhibition, % at 10.7 µM. 340,000 tested, 0.15% active;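 active = mean replicate inhibition of at least 30%, or all replicates individually reaching that 30% level; inactive = mean below 30% and not every replicate reaching it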;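 note: 0% = neutral control wells and 100% = L-leucinethiol positive control wells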
MLL AF4-AF9 inh = inhibitors of human MLL-AF4/AF9 interaction | inhibition, % at 10 µM | P42568 | AlphaScreen, biotin-AF4 peptide binding to FLAG-AF9 | 350,000 tested, 0.47% active | AID 651704;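 active = every replicate reaching a set inhibition limit, whatever the replicate mean, cut at about 25% in these data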;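 note: 0% = plate neutral control median and 100% = total signal loss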
FGF22 binding = FGF22 (human) thermal shift binding. Q9HCT0. recombinant FGF22 thermal shift, SYPRO orange fluorescence; percent of sucrose octasulfate shift, DMSO zero. activity (Tm shift, normalised), % at 9.99 µM. 340,000 tested, 1.5% active. AID 651658;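 active = mean Tm shift, scaled 0 neutral to 100 positive control, at about 1.3% or above, every replicate too, limit read from the data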
Target sequence (Q9HCT0 whole entry, looked up): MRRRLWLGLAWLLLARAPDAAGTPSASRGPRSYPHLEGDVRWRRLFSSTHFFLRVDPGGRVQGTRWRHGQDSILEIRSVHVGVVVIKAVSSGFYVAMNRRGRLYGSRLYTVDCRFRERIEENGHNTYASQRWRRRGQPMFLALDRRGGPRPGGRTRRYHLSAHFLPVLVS
RAD52 inh = RAD52 (human) annealing inhibition | P43351 | recombinant RAD52 DNA annealing, FRET fluorescence | inhibition, % at 18.7 µM | 360,000 tested, 0.46% active | AID 651710;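 active = every replicate showing at least 50% inhibition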
Starred values were filed as active, the others as inactive; . = no result given; ! = not confirmed by another sample.

SMILES | DENV2 CPE rescue | ERAP1 HTS inh | MLL AF4-AF9 inh | FGF22 binding | RAD52 inh
O=C(Nc1nc(-c2ccc(S(=O)(=O)N3CCOCC3)cc2)cs1)c1ccccc1 | 0 | -1 | -2 | 44* | -20
CC(C)C(NC(=O)c1ccco1)C(=O)OCC(=O)Nc1ccc(C(N)=O)cc1 (centres undefined) | -2 | 1 | -2 | 43* | -11
N#CC(c1ccccc1)N(CCCCl)C(=O)c1ccccc1 (centres undefined) | 7 | 2 | 2 | 43* | -8
CC1CCCC/C1=N\NC(=S)NCCc1ccccc1 (centres undefined) | 6 | 5 | 6 | 0 | -1
CN1C(=O)c2cc(NC(=O)C3CC3)ccc2OC[C@@H]2O[C@@H](CC(=O)NCc3ccccc3F)CC[C@@H]21 | -7 | 0 | -6 | . | 15
CC(=O)N(C)C[C@@H]1Oc2ncc(C#Cc3cccnc3)cc2C(=O)N([C@H](C)CO)C[C@H]1C | -3 | -1 | -7 | 0 | 4
COc1ccc(-c2sc3ccc(OC)cc3c2C#CCCO)cc1 | . | -1 | . | . | 19
Cc1ccc(C2NC(=S)NC3=C2C(=O)CCC3)cc1 (centres undefined) | -1 | 3 | -1 | 43* | -8
CCc1nc(CN2CCCC(C(=O)c3ccc4c5c(cccc35)CC4)C2)c(C)[nH]1 (centres undefined) | -8 | -6 | 22 | 44* | 35
O=C(Nc1ccccc1F)N[C@@H]1CC[C@@H](CCNC(=O)C2CCCC2)O[C@H]1CO | 39* | 2 | 0 | 0 | 3
COc1ccc(Cl)cc1/C=C/c1ccc2cccc(O)c2n1 | -1 | 5 | -5 | 0 | -15
COc1ccc2c3c([nH]c2c1)[C@H](CO)N(C(=O)NC(C)C)CC31CN(Cc2ccc(F)cc2)C1 | 17 | 0 | 31* | . | 19
COc1ccc2c3c(n(C)c2c1)[C@@H](CO)N(Cc1ccncc1)CC31CCN(C(=O)Nc2cccc(F)c2)CC1 | -13 | 6 | 2 | 0 | -1
Cc1ccc(C(OCC(C)(C)C[N+](C)(C)C)c2ccccc2)cc1 (centres undefined) | -3 | 39* | -17 | 0 | -2
CC1(C)CC(=O)C=C(c2cccc(OC(=O)c3ccc(Br)cc3)c2)C1=O | -2 | 0 | 8 | 0 | -5
CC(=O)N1[C@H](CO)[C@H](c2ccccc2)[C@H]1CNC(=O)c1ccncc1 | 21* | 0 | -3 | . | -2
Cn1cnc(S(=O)(=O)N[C@@H]2CC[C@@H](CC(=O)N3CCN(c4ccccc4)CC3)O[C@@H]2CO)c1 | -1 | -1 | -1 | 0 | -10
OC[C@H]1Nc2ccc(-c3ccccc3)cc2[C@H]2[C@@H]1CCN2Cc1ccc(F)cc1 | 1 | 2 | 6 | 0 | -71
Cc1ccc(C)c(NC(=O)c2cc[n+](C)cc2)c1 | -5 | 87* | -1 | 0 | -6
O=[N+]([O-])c1ccc(C(O)CNC(=S)Nc2ccccc2)cc1 (centres undefined) | . | 0 | 5 | 1 | -6
Cc1ccc(S(=O)(=O)N(C)C[C@@H]2OCCCC[C@@H](C)Oc3ccc(NS(=O)(=O)c4cn(C)cn4)cc3C(=O)N([C@@H](C)CO)C[C@H]2C)cc1 | 9 | 0 | 2 | 0 | -2
N#C[C@H]1[C@@H](c2ccccc2-c2ccccc2)[C@@H](CO)N1C(=O)NC1CCCCC1 | -15 | -2 | -1 | . | 2
Cc1noc(C)c1NC(=O)N(C)C[C@H]1Oc2ncc(/C=C/c3ccccc3)cc2C(=O)N([C@@H](C)CO)C[C@@H]1C | 4 | 0 | 3 | 0 | -5
C[C@@H]1CN([C@H](C)CO)C(=O)CCCn2cc(nn2)CO[C@H]1CN(C)C(=O)Nc1ccccc1C(F)(F)F | 48*! | 4 | 0 | 0 | -1
CN1[C@@H]2CN(C(=O)C3CCOCC3)c3ccccc3[C@@H]2[C@@H]1CO | 40* | 0 | -8 | 0 | -21
C[C@H](NC(=O)C[C@H]1C[C@@H]2c3cc(NC(=O)C4CCC4)ccc3O[C@@H]2[C@@H](CO)O1)c1ccccc1 | 4 | -1 | 2 | 0 | -1
CCS(=O)(=O)Nc1ccc2c(c1)C(=O)N(C)C[C@@H](OC)[C@H](C)CN(Cc1ccccn1)[C@H](C)CO2 | -4 | -3 | -2 | 0 | -7
